Test results as given in PubChem BioAssay (NCI).
This is part of a sample that, as a whole, favours compounds with a hit. Of some 79,000 tested, about 15% had one in any assay. Activity calls are given as the source filed them. Rule as the data show it: active = growth inhibition above about 70%; inactive = the rest.

What was measured:
[1] = NCI Yeast Anticancer Drug Screen. Data for the rad52 strain (AID 147);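 also: 0% = growth of vehicle-treated control cultures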; conditions: S. cerevisiae rad52 mutant growth inhibition, active compounds read high
Procedure, shortened: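 Compounds are applied to a genetically defined yeast strain lacking normal DNA damage repair, and inhibition of growth is expressed relative to cultures given vehicle only.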

[2] = NCI Yeast Anticancer Drug Screen. Data for the wt1 strain (AID 149);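 also: 0% = growth of vehicle-treated wt1 cultures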; conditions: S. cerevisiae wt1 strain (SPY 50644) growth inhibition, active compounds read high
Procedure, shortened: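 Compounds are added to wt1 yeast cultures. Growth is then measured. Inhibition is expressed relative to vehicle-treated controls.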

[3] = NCI Yeast Anticancer Drug Screen. Data for the rad50EPP+ strain (AID 151);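 also: 0% = growth of vehicle-treated control cultures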; conditions: S. cerevisiae rad50 mutant strain, active compounds read high
Procedure, shortened: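 Compounds were applied to the rad50EPP+ yeast strain, which bears a defined DNA repair alteration, and growth inhibition was determined relative to vehicle-treated cultures.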

[4] = NCI Yeast Anticancer Drug Screen. Data for the rad50 strain (AID 155);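 also: 0% = growth of vehicle-only cultures of the same strain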; conditions: S. cerevisiae rad50 strain growth inhibition, active compounds read high
Procedure, shortened: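 Inhibition values express reduced yeast growth in compound-treated cultures relative to vehicle-treated controls.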

[5] = NCI Yeast Anticancer Drug Screen. Data for the mec2-1 strain (AID 157); conditions: S. cerevisiae mec2-1 strain, active compounds read high
Procedure, shortened: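 Strain: mec2-1 (DNA repair/cell cycle alteration). Compound exposure, then growth measured; inhibition expressed relative to vehicle.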

[6] = NCI Yeast Anticancer Drug Screen. Data for the rad14 strain (AID 159);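 also: 0% = growth of vehicle-treated control cultures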; conditions: S. cerevisiae rad14 strain growth inhibition, active compounds read high
Procedure, shortened: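 A mutant yeast strain defective in DNA damage repair is treated with compound; inhibition of its growth is scored against untreated, vehicle-exposed cultures.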

[7] = NCI Yeast Anticancer Drug Screen. Data for the sgs1 mgt1 strain (AID 161);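 also: 0% = growth of cultures given vehicle only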; conditions: S. cerevisiae sgs1 mgt1 strain, active compounds read high
Procedure, shortened: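 Inhibition of yeast growth, normalised to vehicle-treated controls, is reported for a strain bearing genetic alterations in DNA damage repair.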

[8] = NCI Yeast Anticancer Drug Screen. Data for the CLN2oe strain (AID 163);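 also: 0% = growth of vehicle-only control cultures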; conditions: S. cerevisiae CLN2oe strain, active compounds read high
Procedure, shortened: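 Growth of a genetically modified yeast strain is measured after compound exposure and compared with cultures given vehicle alone.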

[9] = NCI Yeast Anticancer Drug Screen. Data for the cln2 rad14 strain (AID 165);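 also: 0% = growth equal to vehicle treated cultures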; conditions: S. cerevisiae cln2 rad14 strain, active compounds read high
Procedure, shortened: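 Compounds are applied to the cln2 rad14 yeast strain, and growth is then compared with that of vehicle-treated cultures to give inhibition.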

[10] = NCI Yeast Anticancer Drug Screen. Data for the bub3 strain (AID 167); conditions: S. cerevisiae bub3 mutant strain, active compounds read high
Procedure, shortened: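 Steps: expose the mutant yeast strain to compound; grow alongside vehicle-treated cultures; measure growth; express inhibition against the vehicle cultures.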

[11] = NCI Yeast Anticancer Drug Screen. Data for the wt2 strain (AID 169);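 also: 0% = growth of vehicle-treated yeast cultures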; conditions: S. cerevisiae wt2 strain growth inhibition, active compounds read high
Procedure, shortened: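 This strain belongs to a panel of yeast strains with defined genetic alterations in DNA damage repair or cell cycle control. Compounds are applied, and growth inhibition is measured against vehicle-treated cultures.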

[12] = NCI Yeast Anticancer Drug Screen. Data for the mlh1 strain (AID 171);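 also: 0% = growth of vehicle-treated control cultures of the same strain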; conditions: S. cerevisiae mlh1 strain growth inhibition, active compounds read high
Procedure, shortened: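 Growth of the mutant yeast strain after compound exposure, expressed as inhibition relative to vehicle-only controls.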

[13] = NCI Yeast Anticancer Drug Screen. Data for the sgs1 strain (AID 173);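 also: 0% = growth of vehicle-only control cultures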; conditions: S. cerevisiae sgs1 mutant, active compounds read high
Procedure, shortened: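 Growth of a yeast strain bearing a defined genetic alteration is measured after compound treatment. Inhibition is expressed relative to vehicle-only controls.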

[14] = NCI Yeast Anticancer Drug Screen. Data for the mlh1 rad18 strain (AID 175); conditions: S. cerevisiae mlh1 rad18 strain growth inhibition, active compounds read high
Procedure, shortened: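 Read-out is yeast growth inhibition, calculated against vehicle-only controls. The compound was applied to a strain engineered with DNA damage repair alterations.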

[15] = NCI Yeast Anticancer Drug Screen. Data for the rad18 strain (AID 177); conditions: S. cerevisiae rad18 mutant growth inhibition, active compounds read high
Procedure, shortened: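 Growth of the mutant yeast strain after compound exposure, normalised to vehicle-only cultures.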

[16] = at 5.0 µM (retest, dose inferred, filed as 0.5)
[17] = at 50.0 µM (retest, dose inferred, filed as 5.0)

Measured: growth inhibition

COc1cc(/C=C/c2sc3ccccc3[n+]2C)ccc1N(C)C
active: [1]; at 100.0 µM 93% | [2]; at 100.0 µM 97% | [3]; at 100.0 µM 87% | [4]; at 100.0 µM 96% | [5]; at 100.0 µM 98% | [6]; at 33.0 µM 88% | [6]; at 100.0 µM 99% | [7]; at 50.0 µM 93.5% | [8]; at 100.0 µM 96% | [10]; [17] 85% | [10]; at 100.0 µM 97% | [11]; at 100.0 µM 97% | [12]; at 33.0 µM 71% | [12]; at 100.0 µM 98% | [13]; at 33.0 µM 82% | [13]; at 100.0 µM 97% | [14]; at 50.0 µM 92.5% | [15]; at 33.0 µM 73% | [15]; at 100.0 µM 96%
inactive: [1]; at 1.2 µM 1% | [1]; at 3.7 µM -2% | [1]; at 11.0 µM 0% | [1]; at 33.0 µM 67% | [2]; at 1.2 µM 0% | [2]; at 3.7 µM -1% | [2]; at 11.0 µM -1% | [2]; at 33.0 µM 30% | [3]; at 1.2 µM -1% | [3]; at 3.7 µM 4% | [3]; at 11.0 µM 11% | [3]; at 33.0 µM 31% | [4]; at 1.2 µM -4% | [4]; at 3.7 µM 6% | [4]; [16] 3% | [4]; at 11.0 µM -18% | [4]; at 33.0 µM 65% | [4]; [17] 4% | [4]; at 50.0 µM 67.8% | [5]; at 1.2 µM 0% | [5]; at 3.7 µM 0% | [5]; [16] 3% | [5]; at 11.0 µM 2% | [5]; at 33.0 µM 69% | [5]; [17] 0% | [5]; at 50.0 µM 61.1% | [6]; at 1.2 µM -4% | [6]; at 3.7 µM -7% | [6]; at 11.0 µM -2% | [7]; [16] 2% | [7]; [17] 7% | [8]; at 1.2 µM -5% | [8]; at 3.7 µM -2% | [8]; at 11.0 µM -2% | [8]; at 33.0 µM 50% | [9]; [16] -2% | [9]; [17] -1% | [9]; at 50.0 µM 33.6% | [10]; at 1.2 µM -2% | [10]; at 3.7 µM 1% | [10]; [16] 3% | [10]; at 11.0 µM -2% | [10]; at 33.0 µM 68% | [10]; at 50.0 µM 64.5% | [11]; at 1.2 µM 0% | [11]; at 3.7 µM -1% | [11]; at 11.0 µM -2% | [11]; at 33.0 µM 62% | [12]; at 1.2 µM 0% | [12]; at 3.7 µM -4% | [12]; at 11.0 µM -3% | [13]; at 1.2 µM 0% | [13]; at 3.7 µM 0% | [13]; at 11.0 µM -1% | [14]; [16] -11% | [14]; [17] -6% | [15]; at 1.2 µM 2% | [15]; at 3.7 µM 5% | [15]; at 11.0 µM 2%

CN=C(N)N/N=C(\C)c1ccc2oc3ccc(/C(C)=N/NC(N)=NC)cc3c2c1
active: [1]; at 11.0 µM 88% | [1]; at 33.0 µM 98% | [1]; at 100.0 µM 98% | [2]; at 33.0 µM 98% | [2]; at 100.0 µM 98% | [3]; at 11.0 µM 70% | [3]; at 33.0 µM 96% | [3]; at 100.0 µM 98% | [4]; [16] 81% | [4]; at 11.0 µM 92% | [4]; at 33.0 µM 98% | [4]; [17] 98% | [4]; at 50.0 µM 90% | [4]; at 100.0 µM 98% | [5]; at 33.0 µM 98% | [5]; [17] 99% | [5]; at 50.0 µM 93.6% | [5]; at 100.0 µM 98% | [6]; at 33.0 µM 98% | [6]; at 100.0 µM 98% | [7]; [17] 99% | [7]; at 50.0 µM 90.4% | [8]; at 33.0 µM 97% | [8]; at 100.0 µM 98% | [9]; [17] 98% | [9]; at 50.0 µM 91.8% | [10]; at 33.0 µM 97% | [10]; [17] 99% | [10]; at 50.0 µM 89.2% | [10]; at 100.0 µM 98% | [11]; at 11.0 µM 95% | [11]; at 33.0 µM 98% | [11]; at 100.0 µM 98% | [12]; at 33.0 µM 98% | [12]; at 100.0 µM 98% | [13]; at 33.0 µM 98% | [13]; at 100.0 µM 98% | [14]; [17] 98% | [14]; at 50.0 µM 87.5% | [15]; at 11.0 µM 70% | [15]; at 33.0 µM 98% | [15]; at 100.0 µM 98%
inactive: [1]; at 1.2 µM 11% | [1]; at 3.7 µM 28% | [2]; at 1.2 µM -8% | [2]; at 3.7 µM -21% | [2]; at 11.0 µM 11% | [3]; at 1.2 µM -17% | [3]; at 3.7 µM 23% | [4]; at 1.2 µM 34% | [4]; at 3.7 µM 64% | [5]; at 1.2 µM -11% | [5]; at 3.7 µM -9% | [5]; [16] 15% | [5]; at 11.0 µM 15% | [6]; at 1.2 µM 4% | [6]; at 3.7 µM -18% | [6]; at 11.0 µM 43% | [7]; [16] 56% | [8]; at 1.2 µM -66% | [8]; at 3.7 µM -74% | [8]; at 11.0 µM 20% | [9]; [16] 13% | [10]; at 1.2 µM -14% | [10]; at 3.7 µM -24% | [10]; [16] 37% | [10]; at 11.0 µM 2% | [11]; at 1.2 µM -4% | [11]; at 3.7 µM 2% | [12]; at 1.2 µM -23% | [12]; at 3.7 µM -24% | [12]; at 11.0 µM 35% | [13]; at 1.2 µM -21% | [13]; at 3.7 µM -14% | [13]; at 11.0 µM 37% | [14]; [16] 54% | [15]; at 1.2 µM -13% | [15]; at 3.7 µM -13%

O=C(Nc1cccc(C(F)(F)F)c1)Oc1ccc(Cl)cc1C(=O)c1ccccc1
active: [1]; at 11.0 µM 80% | [1]; at 100.0 µM 98% | [2]; at 11.0 µM 76% | [2]; at 33.0 µM 80% | [2]; at 100.0 µM 97% | [3]; at 100.0 µM 96% | [4]; [16] 99% | [4]; at 11.0 µM 90% | [4]; at 33.0 µM 82% | [4]; [17] 97% | [4]; at 50.0 µM 90.4% | [4]; at 100.0 µM 98% | [5]; [16] 100% | [5]; at 11.0 µM 88% | [5]; at 33.0 µM 97% | [5]; [17] 89% | [5]; at 50.0 µM 92.9%
inactive: [1]; at 1.2 µM 15% | [1]; at 3.7 µM 17% | [1]; at 33.0 µM 69% | [2]; at 1.2 µM 18% | [2]; at 3.7 µM 13% | [3]; at 1.2 µM 26% | [3]; at 3.7 µM 7% | [3]; at 11.0 µM 34% | [3]; at 33.0 µM 41% | [4]; at 1.2 µM 22% | [4]; at 3.7 µM 17% | [5]; at 1.2 µM 19% | [5]; at 3.7 µM 42%
